Among all 6,200 compounds or so, about 2,900 (47%) were called active. No stated cut-off is given here; in the data, active means inhibition above about 50%; inactive means the rest. So high a share suggests a set chosen from earlier hits. This is one part of the list.
test: Mycobacterium tuberculosis growth inhibition, primary screen (AID 1259343); conditions: inhibition: at 10 µM, active compounds read high; outcome: 10 uM

| SMILES | inhibition |
| --- | --- |
| COc1ccccc1-c1nnc(SCC(=O)c2ccc3c(c2)OCO3)o1 | -33.1% (inactive) |
| N=C1C=CC(=C(c2cccc(N)c2)c2cccc(N)c2)C=C1 | 68.4% (active) |
| O=S(=O)(NC1CCCCCC1)c1ccc(F)c(F)c1 | -47.6% (inactive) |
| CCC(=NNC(=O)c1ccc(F)cc1)c1cc(Cl)cc(Cl)c1O | 53.1% (active) |
| O=C(Cc1ccsc1)N1CCN(Cc2cccc(-c3noc(-c4ccccc4)n3)c2)CC1 | 25.5% (inactive) |
| O=S(=O)(c1cc(Cl)cc(Cl)c1O)N1CCOCC1 | 19.4% (inactive) |
| CCc1ccccc1NS(=O)(=O)c1cc(Cl)cnc1N | 1.41% (inactive) |
| Fc1cccc(CSc2ncnc3c2nnn3Cc2ccccc2F)c1 | 29.2% (inactive) |
| Cc1nn2c(NCCCN(C)C)cc(-c3ccccc3)nc2c1-c1ccccc1 | -0.28% (inactive) |
| Cc1ccc(C#N)cc1S(=O)(=O)Nc1nnc(C(C)C)s1 | 31.9% (inactive) |
| NC(=O)Cc1csc(Nc2ccc(OC(F)(F)F)cc2)n1 | 73.5% (active) |
| CN1C(=O)C(=Cc2cccc(OCc3ccccc3Cl)c2)C(=O)N(C)C1=O | 14.1% (inactive) |
| O=c1c2c(F)c(F)c(F)c(F)c2on2c3c(nc12)CCCC3 | 44.8% (inactive) |
| Cc1cccc(-n2cc(CNCc3ccc(C)o3)c(-c3cccc(F)c3)n2)c1 | 46.5% (inactive) |
| CC(C)Cc1ccc(C(C)NC(=O)Cn2ccsc2=O)cc1 (stereo unspecified) | 92.5% (active) |
| N#Cc1ccc(CSc2nnc(-c3ccccc3)o2)cc1 | -28.8% (inactive) |
| CN(Cc1ccccc1)Cc1cc(C(=O)NCc2cccc(F)c2F)no1 | 38.5% (inactive) |
| CC1CCc2nc(NC(=O)C3CCN(c4ncccn4)CC3)sc2C1 (stereo unspecified) | 90.3% (active) |
| FC(F)(F)c1ccc(-c2nc(CSc3nc4cc(Cl)ccc4o3)cs2)cc1 | 87.2% (active) |
| Cc1ccc(OCCCCNC(=O)c2ccc(Br)o2)cc1 | 92.2% (active) |
| CN(Cc1ccc2nonc2c1)Cc1nc(-c2ccc3c(c2)OCO3)no1 | 13.7% (inactive) |
| CN(C)C(=O)N1CCN(c2cc(-c3ccccc3)c3ccccc3n2)CC1 | 30.6% (inactive) |

| SMILES | inhibition |
| --- | --- |
| CC1Cc2cc(-c3cc(CC(=O)NCc4cccnc4)no3)ccc2O1 (stereo unspecified) | 37.3% (inactive) |
| CCCCN(CCCC)CCCCSc1ccc(O)cc1 | 74.1% (active) |
| O=C1c2ccccc2C(=O)c2c1oc1c3c(ccc21)OCN(C1CCCC1)C3 | 99.5% (active) |
| CC(C)CC(N)c1csc(Nc2ccc(C(F)(F)F)cn2)n1 (stereo unspecified) | 91.8% (active) |
| C1=CC(c2ccc(C=NNc3nc4ccccc4s3)s2)CC1 (stereo unspecified) | 99.1% (active) |
| CCCc1cc(=O)[nH]c(-n2nc(C)cc2NC(=O)c2ccc(F)cc2)n1 | 101% (active) |
| Cc1ccc(Cn2ncc3c(N4CCN(CCOc5ccc(C)cc5)CC4)ncnc32)cc1 | 24.2% (inactive) |
| Oc1ccc(Nc2nc(N3CCCC3)c3ccccc3n2)cc1 | 83.1% (active) |
| Cc1cccc(N2CCN(C(C)C(=O)Nc3cc(C)on3)CC2)c1 (stereo unspecified) | 85.9% (active) |
| CN(C)c1ccc(Nc2nc(-c3cccs3)cs2)cc1 | 18.8% (inactive) |
| Fc1cccc(-c2nnn(CCc3ccccn3)n2)c1 | 65.1% (active) |
| N[C@@H](CO)C(=O)Nc1ccc(Cc2ccccc2)cc1 | 89.6% (active) |
| Cc1cc(=O)[nH]c(-n2nc(C)cc2NC(=O)c2cccc([N+](=O)[O-])c2C)n1 | 100% (active) |
| COc1ccc(-c2csc(C(O)c3cccc(Cl)c3)n2)cn1 (stereo unspecified) | 40.1% (inactive) |
| Ic1ccc(OCCCn2cnc3ccccc32)cc1 | 70.5% (active) |
| COc1ccc(NC(=O)CSCc2ccccn2)cc1OC(F)F | 17.9% (inactive) |
| CCCc1cnc(-c2cnc3ccccc3c2)nc1 | 15.5% (inactive) |
| Cc1cc(NC(=O)c2cccc(F)c2)n(-c2nc3c(c(=O)[nH]2)CCC3)n1 | 101% (active) |
| CN(Cc1ccc(Br)s1)Cn1ncc2c([nH]c3ccccc32)c1=O | -13.5% (inactive) |
| O=C(NS(=O)(=O)C1CCCC1)c1ccc(F)c(F)c1 | 25.9% (inactive) |
| CSc1cccc(NC(=O)Cc2csc(N3CCCC3=O)n2)c1 | 70.3% (active) |
| Cc1cc(=O)[nH]c(-n2nc(C)cc2NC(=O)Cc2cccc3ccccc23)n1 | 102% (active) |

| SMILES | inhibition |
| --- | --- |
| COC(=O)c1cc(C=O)c2ccc3ccccc3n12 | 27.1% (inactive) |
| O=S(Cc1cccc(C(F)(F)F)c1)Cc1ccc(Cl)cc1Cl (stereo unspecified) | 42.1% (inactive) |
| Cc1cn2nc(NC3CCCCCCC3)sc2n1 | -9.07% (inactive) |
| Cc1ccc(-n2nc3c(c2NC(=O)/C=C\c2ccccc2)CSC3)cc1 | 84% (active) |
| N#Cc1ccc(CON=Cc2ccc(OC(F)F)cc2)cc1 | -4.56% (inactive) |
| CCCCCCNC(=O)Nc1ccc(S(=O)(=O)Nc2ccc(CCNC[C@H](O)COc3ccc(O)cc3)cc2)cc1 | 18.9% (inactive) |
| CN=c1scc(-c2ccccc2F)n1N=Cc1ccc(SC)cc1 | -1.82% (inactive) |
| CCc1nnc(NC(=O)c2ccc(O)c(Cl)c2)s1 | 81.3% (active) |
| COc1cccc(OCC(=O)Oc2ccc(C(=O)c3ccc(C)cc3)cc2)c1 | 53% (active) |
| O=C(Nc1nnc(C(F)(F)F)s1)C1(c2cccc(Cl)c2)CC1 | 86.3% (active) |
| FC(F)(F)c1cccc(Oc2ccc3c(C4CC4)noc3n2)c1 | 70.6% (active) |
| CCOc1cccc(-c2cccc(-n3cnnc3)c2)c1 | 66% (active) |
| N/C(=N/O)c1cncc(OCC(F)(F)F)n1 | 92% (active) |
| O=C1O/C(=C/Br)CCC1c1cccc2ccccc12 (stereo unspecified) | 102% (active) |
| Fc1ccc(Cn2ncc3c2CN(c2nc4ccccc4s2)C3)cc1 | 32.9% (inactive) |
| Clc1ccc(Cn2ccnc2CNc2ccccc2)c(Cl)c1 | 28.2% (inactive) |
| COc1ccc2c(c1)CCc1c(-c3ccc(C(=O)NCCCSC)cc3)n[nH]c1-2 | 95.5% (active) |
| CCCCNC(=O)NCC12CC3CC(CC(C3)C1)C2 | 74.1% (active) |
| NC(=O)c1ccc(Cn2nc(-c3cccs3)oc2=O)cc1 | 14.6% (inactive) |
| COc1ccccc1C(=O)Nc1nnc(CC(C)C)s1 | 21.6% (inactive) |
| COC(=O)CCCCCNC(=O)c1cc([N+](=O)[O-])cc([N+](=O)[O-])c1 | 93.7% (active) |
| Cc1cc(Br)ccc1NCc1ccc(C#N)cc1 | 35.3% (inactive) |

Reference: PubChem BioAssay AID1259343 (VanderVen Lab, College of Veterinary Medicine, Cornell …, 2017)
